Source: PubChem
Not all results are given here.
aSyn UTR act – Activators via SNCA 5'UTR binding, MLPCN | alpha-synuclein 5'UTR reporter, activators screen | activity score, % (tested at 7.5 µM), hits read low | actives 7.1% (n = 300,000) | AID 1814; in the data active = activity score below about -60%
Starred values were filed as active, the others as inactive.

SMILES	aSyn UTR act
Cc1ccc(N=Nc2c(C)[nH]n(C(N)=S)c2=O)cc1	-116*
Cc1ccc(-c2noc(-c3ccoc3C)n2)cc1	-186*
Cc1ccc(-c2nc3ccccc3c(=O)o2)cc1	-84*
Cc1cccc(-c2nsc(SCC(=O)N3CCCC3)n2)c1	-140*
O=C(CSc1nc(-c2ccccc2)ns1)N1CCOCC1	-110*
O=[N+]([O-])c1ccc(-c2cn3c(n2)CCC3)cc1	-129*
CC(=O)c1c(C)[nH]c(C(=O)Nc2ccc(Cl)cc2F)c1C	-186*
O=C(Nc1ccccc1)OCc1ccccn1	-102*
CC(=O)N1N=C(c2ccc(C)cc2)CC1c1ccc2c(c1)OCO2 (stereo not given)	-133*
CC(C)(C)c1cc(C(=O)N/N=C/c2ccco2)n[nH]1	-146*
O=C(Nc1ccc(F)cc1)c1ccc2ncsc2c1	-176*
CC/C(=N\NC(=O)c1ccoc1C)c1ccc(C)o1	-155*
COc1ccc(C(=O)Nc2cccc(N(C)S(C)(=O)=O)c2)cc1OC	-168*
Cc1ccccc1Oc1ccc(Oc2ccccc2C)nn1	-136*
CCNC(=S)N/N=C/c1sc(N2CCCCC2)nc1-c1cccs1	-102*
O=C(CSc1ncnc2ccccc12)c1ccc2c(c1)OCCO2	-346*
CC(C)(C)c1ccc(-c2cc(N)n[nH]2)cc1	91
O=C(Nc1nc2ccc(Cl)cc2s1)c1cccc(N2C(=O)CCC2=O)c1	-78*
COc1ccc(-c2oc3ccc(N4CCOCC4)cc3c2C#Cc2ccc(N)cc2)cc1	-92*
C=CCN=c1scc(-c2ccccc2)n1/N=C/c1ccccn1	-68*
COc1cc(NC(=O)CCc2ccccc2)nc(OC)n1	-71*
CCN(CC)c1cc(C)c2cc(NC(=O)c3ccccc3F)ccc2n1	-125*
Cc1c(C(=O)Nc2ccc(Cl)cc2)c2ccccn2c1CCc1ccncc1	-115*
CCC1SC(=NC(=O)c2ccc(Cl)c(Cl)c2)NC1=O (stereo not given)	-76*
OCCN=C1CCCc2c1[nH]c1ccc(Br)cc21	62
SMILES	aSyn UTR act
Cc1ccc(C(=O)Nc2cccc(C(F)(F)F)c2)cc1Nc1ncnc2nc[nH]c12	78
O=C(Nc1nccs1)c1c(O)c2c([nH]c1=O)CCCC2	-209*
CCn1ccc(C(=O)Nc2ccccc2Cl)n1	-96*
CC(=O)c1cccc(NC(=O)Nc2ccccc2)c1	-96*
Cc1ccc(C(CC(=O)c2ccco2)SCCO)cc1 (stereo not given)	-90*
O=C(NC(=S)Nc1cnc2ccccc2c1)c1ccccc1	-171*
Cc1cccc(NC(=O)CN2C(=O)N/C(=C\c3ccc(N4CCOCC4)cc3)C2=O)c1	-100*
O=C(NNc1nc(-c2ccc(F)cc2)cs1)c1ccccc1	90
Cc1nc(C(F)(F)F)ccc1C(=O)NCC(O)c1ccccc1 (stereo not given)	-67*
O=C1CCC(C(=O)N2CCCCO2)CN1CCc1ccccc1 (stereo not given)	-89*
O=C(NC1CC1)c1ccc(-c2nc3ccccc3s2)s1	96
COc1ccccc1Nc1nc(Cl)c(C=O)s1	-104*
CCN=C1S/C(=C\c2ccc(-c3cccc(C(=O)O)c3)o2)C(=O)N1CC	-69*
Cc1cccc(-n2cc(-c3ccc([N+](=O)[O-])cc3)[nH]c2=S)c1	-80*
COc1ccc(C2=NOC(C(=O)NCc3ccc(F)cc3)C2)cc1OC (stereo not given)	82
CCOC(=O)c1sc(NC(=O)CSc2nc3c(cc2C#N)CCCCC3)c(C#N)c1C	-143*
COc1ccccc1NC(=O)NC(=O)c1ccccc1	-137*
Cc1ccccc1NC(=O)/C=C/c1ccc([N+](=O)[O-])s1	-80*
CC(C)c1ccc(NC(=O)N2CCOCC2)cc1	-107*
COc1ccc(-n2cc(-c3ccccc3)[nH]c2=S)c(OC)c1	-75*
COc1ccc2nc(NC(=O)CSc3nnc(C)s3)sc2c1	-78*
CN(C)c1cc(N/N=C/c2ccc(Cl)cc2)nc(N(C)C)n1	-64*
CC(=O)Nc1cccc(-c2nnc(-c3ccccc3)o2)c1	-150*
CC1CCN(CCCNC(=O)c2ccc3c(=O)n(CCc4ccccc4)c(=O)[nH]c3c2)CC1	-74*
CC1(C(=O)OCC(=O)Nc2ccccc2)CC1(Cl)Cl (stereo not given)	-69*
SMILES	aSyn UTR act
CC(=O)N1CCN(c2ccc(NC(=O)c3cccc(Cl)c3)cc2)CC1	-122*
Cc1ccc(-n2c(C)cc(C(=O)CSc3nncs3)c2C)cc1	-172*
COc1ccc(NCN2C(=O)C3C4C=CC(C4)C3C2=O)cc1 (stereo not given)	-67*
Cc1ccc(N2C(=O)c3cccc4c(N)ccc(c34)C2=O)c2cccnc12	100
CC(=O)c1ccc(OCc2cc(C(=O)N(C)CCOc3ccc(C)cc3)no2)cc1	-170*
N=c1scc(-c2ccccc2)n1/N=C/c1ccco1	-220*
COc1ccc(C(=O)O/N=C(\N)c2ccc(Cl)cc2)cc1	-196*
Cc1nn(-c2ccccc2)c(N)c1N=Nc1ccc(Cl)cc1	-175*
O=C1/C(=C\c2cccs2)Sc2ccc3ccccc3c21	-165*
O=c1[nH]cnc2sc(-c3ccccc3)cc12	-86*
Cc1cc(/C=C(\C#N)C(=O)Nc2ccccc2)c(C)n1-c1cccnc1	-143*
CN=c1scc(-c2ccccc2Br)n1/N=C/c1ccc[nH]1	64
CCOc1ccc(NC(=O)Nc2cccs2)cc1	-161*
N/C(=N\OC(=O)c1ccco1)c1cccc(Br)c1	-249*
CC(/C=C/c1ccccc1F)=N\NC(=O)c1ccccc1	-144*
CC(C)(C)c1ccc(C(=O)Nc2ccc(F)cc2)s1	-140*
Cc1c(OCC(=O)NC2CC(C)(C)NC(C)(C)C2)ccc2c1oc(=O)c1ccccc12	-107*
CC(C)(C)c1nnc(NC(=O)c2ccc(Cl)nc2)s1	-126*
C/C(=N\Nc1nc(C)cc(-c2ccccc2)n1)c1cccc(N)c1	-64*
CC1CCc2nc3sc4c(c3c(N)c2C1)CCCC4 (stereo not given)	-132*
CCN(CC)S(=O)(=O)c1ccc(N/N=C(\C)c2ccc(OC)cc2O)nc1	78
COCCNc1c(-c2ccc(O)cc2)nc2ccc(Cl)cn12	-69*
CCOc1cc2c3c(c1)C(C)=CC(C)(C)N3C(=O)C2=O	-74*
COc1ccc(-n2ncc3c(N4CCC(C(N)=O)CC4)ncnc32)cc1	-124*
COc1ccc(-c2nnc(N(C)C(=O)C3CCCO3)s2)cc1 (stereo not given)	-87*
SMILES	aSyn UTR act
CC(=O)c1ccc(N/C=C\C(=O)c2ccc(C)cc2)cc1	-211*
COc1cc2c(c(OC)c1OC)-c1ccc(OC)c(=O)cc1[C@@H](N(C)CC#CCO)CC2	87
N#Cc1cc2c([nH]c1=S)CCCCCC2	-71*
Cc1cc(=O)oc2cc(NC(=O)C3COc4ccccc4O3)ccc12 (stereo not given)	-62*
Cc1cccc(NC(=O)Cc2c(F)cccc2Cl)n1	-103*
O=C(Cc1ccc(Br)cc1)N1CCCCCC1	-176*
Cc1c(-c2ccc(Cl)cc2)[n+](=O)c(-c2ccccc2)cn1[O-]	-118*
Cc1cccnc1NC(=S)Nc1ccc(Br)cc1Cl	-174*
Oc1c(C(Nc2nc3ccccc3s2)c2ccco2)ccc2cccnc12 (stereo not given)	66
CCOc1ccc(/C=N/NC(=O)c2ccoc2C)cc1OC	-110*
CCOC(=O)c1ccc(NC(=O)c2ccnn2C)cc1	-159*
Cc1ccc(NC(=O)Nc2ncccc2C)cc1	-163*
